Our source for the growth values is PubChem BioAssay (NCI).

About 83,000 compounds went through this panel and 20% of them were active in at least one assay; those are over-represented in the sample as a whole.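 In brief: 96-well plates, 48 h treatment, single concentration, percent growth endpoint.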 Activity calls are given as the source filed them. The calls were made as follows: active = growth percent below 10; inactive = the rest.

The experiment concerns MDA-MB-468 breast. Briefly: NCI-60 one-dose screen, 48 h (100 = growth as untreated, 0 = no growth, -100 = all killed). Particulars: 10 µM unless noted.
`CC(C)CCSc1nc(N)nc2nc[nH]c12`: the growth is 103% (inactive).
The figure for `COc1ccc(/C=C/C(=O)c2cc3c(N)c(C(=O)Nc4ccccc4)sc3nc2C)cc1` is 15.3% (inactive).
On to `O=c1cc(-c2ccc(Cl)cc2)[nH]c2ccccc12`, for which the growth was 85.6% (inactive).
Then `COc1ccc(-c2cc(-c3ccc(OC)cc3)c3sc(=O)[nH]c3n2)cc1`, with 96.4% (inactive).
The figure for `O=C(O)c1ccc(-n2cc(CNc3ccc(Cl)cc3)c(-c3ccccc3)n2)cc1` is 102% (inactive); for `COc1ccc(NC(=O)CSc2nnc(-c3ccc4nc(-c5ccccc5)[nH]c4c3)o2)cc1` it is 95.5% (inactive); for `COc1ccc(Cn2nc(-c3ccccc3)c3c2CCc2cnoc2-3)cc1` it is 43.1% (inactive).
The figure for `CCCCC1Nc2nc(SC)n(C)c(=O)c2CN(Cc2ccccc2)C1=O` (stereo not given) is 101% (inactive); for `Fc1ccc(-c2nnc(-c3c(-c4ccc(F)cc4)nc4ncccn34)o2)cc1` it is 88.7% (inactive); for `CCCCCCCCCCCCCCCCN(CC)CC` it is -85.3% (active).
